Our source for the IFI values is ChEMBL document CHEMBL1156829.

Over roughly 5,400 compounds, “IFI” has its median near 2; the highest 2% begin near 22. For the sample, the highest values were picked, then their nearest neighbours and some compounds at random.

The nature of the assay: NOVARTIS: Inhibition Frequency Index (IFI) - the number of HTS assays where a compound showed > 50% inhibition/induction, expressed as a percentage of the number of assays in which the compound was tested. The assay is classed as functional.
`NCC(c1ccc(F)cc1)c1ccc(F)cc1`: the IFI amounted to 0%.
Regarding `CCOC(=O)c1c(-c2ccc3c(c2)OCO3)[nH]c2cccc(OC)c2c1=O`, the IFI is 0%.
`CCCCOc1cccc(C(=O)N(Cc2cccs2)c2ccc(OC)cc2)c1` showed an IFI of 0%.
The value for `CCCCSc1oc(C)nc1[P+](c1ccccc1)(c1ccccc1)c1ccccc1` was 22.2%; that for `CCN1/C(=C/c2sc3ccc(OC)cc3[n+]2CC)C=Cc2cc(OC)ccc21` was 15.4%; that for `CCOc1ccc(-c2nc(NC(=O)CS(=O)(=O)c3ccccc3)sc2C)cc1` was 0%.
The compound `COc1ccc(CCNc2nc(NCCCn3ccnc3)ncc2C(=O)NCC(C)C)cc1OC` came in with an IFI of 1.92%.
In the case of `COC(=O)c1cn([C@H]2C[C@@H](C(=O)NCc3ccc(OC)cc3)N(Cc3ccsc3)C2)nn1`, the IFI was 1.98%.
With `CS[C@H]1SC[C@H]2C(=O)N(C)[C@@H](C(C)C)C(=O)OC[C@@H](NC(=O)c3cnc4ccccc4n3)C(=O)N[C@@H](C)C(=O)N(C)[C@@H]1C(=O)N(C)[C@@H](C(C)C)C(=O)OC[C@@H](NC(=O)c1cnc3ccccc3n1)C(=O)N[C@@H](C)C(=O)N2C`, the IFI worked out at 34.6%.
`COc1cc2nc(NCC3CCCO3)n3nc(-c4ccccc4)nc3c2cc1OC` (stereo unspecified) yielded an IFI of 2.27%.
With `CCN(CC)CCNc1nc(/C=C/c2ccc(Cl)cc2)nc2cc3ccccc3cc12`, the IFI came out at 8.77%.
For the compound `COc1ccc2[nH]c(=O)c(CN(C(=S)Nc3ccccc3OC)C3CCCC3)cc2c1`, the IFI came out at 2.17%.
For the compound `CC(/C=C/C(=O)NO)=C\[C@@H](C)C(=O)c1ccc(N(C)C)cc1`, the IFI was determined as 22.6%.
In the case of `Cc1onc(-c2ccccc2)c1C(=O)N1CCC(CNc2c(-c3ccc(F)cc3)nc3ccccn23)CC1`, the IFI was 5.56%.
`c1ccc(CSc2nc3ccncc3[nH]2)cc1`: the IFI was determined as 0%.
For `CCN1/C(=C\C=C2/SC(=S)N(c3ccccc3)C2=O)C(C)(C)c2cc(-c3ccccc3)ccc21`, the IFI worked out at 25%.
For `O=S(=O)(NCCCCNc1ccnc2cc(Cl)ccc12)c1ccc(F)cc1`, the IFI was 1.85%.
The value for `CCN1/C(=C\c2sc3ccc(O)cc3[n+]2CC)C=Cc2ccccc21` was 23.1%; that for `CC(=O)N(C)C1=C(N2CCCCCC2)C(=O)c2ccccc2C1=O` was 22.5%; that for `Nc1c(C(=O)NCc2ccccc2)nnn1Cc1ccc(F)cc1Cl` was 0%.
The compound `CCN1/C(=C/c2sc3ccc(-c4ccccc4)cc3[n+]2CCO)C=Cc2ccccc21` gave an IFI of 7.14%.
With `CCC(c1nc2ccccc2c(=O)n1-c1ccc(F)c(Cl)c1)N(CCc1ccccc1)C(=O)COc1ccccc1` (stereo unspecified), the IFI came to 1.87%.
Take `CC(C)(C)OCCN(CC(O)CN(Cc1ccccc1)C(=O)NC(c1ccccc1)c1ccccc1)S(=O)(=O)c1ccccc1` (stereo unspecified): the IFI amounted to 0.935%.
Regarding `Cc1ccc(Cn2c(N3CCC(C(=O)NCc4ccccn4)CC3)nc3ccccc32)cc1`, the IFI came out at 0%.
Turning to `COc1cccc(-c2ccc(O)c(CN(C)CC(O)c3ccccc3)c2)n1` (stereo unspecified), the IFI worked out at 2.56%.
Take `COc1ccccc1NC1=CC(=NS(=O)(=O)c2ccc(F)cc2)c2ccccc2C1=O`: the IFI came to 15.4%.
